# The sample as a whole holds a higher share of the strongest signals than the screen did.
# B1: PpFlo2 (Pichia pastoris) (protein)
# chain: MGSSHHHHHHSSGLVPRGSHMDDSGNGDNSDTAYGCDITTNAVDGFDATIYQYNANDLRLIRDPTFMSTGYLGRNVLNKISGVTVPGFNIWNPSSRTATVYGVKNVNYYNMVLELKGYFKADVSGDYKLTLSHIDDSSMLFFGKETAFKCCDAGSIPLNEAPTDYSLFTIKPSNQVNSEVISATQYLEAGKYYPVRIVFVNALERARFDFKLTIPSGAVLDDFQNYIYQFGDLDENSCHE
# Experiments:
# Test in all cases: glycan array binding signal (z-score within array); higher = stronger binding
# Conditions in all cases: glycan notation: IUPAC condensed, linker removed
# [1] = target: GlcNAc(b1-3)Gal(b1-4)GlcNAc(b1-3)Gal(b1-4)GlcNAc(b1-2)Man(a1-3)[GlcNAc(b1-3)Gal(b1-4)GlcNAc(b1-3)Gal(b1-4)GlcNAc(b1-2)Man(a1-6)]Man(b1-4)GlcNAc(b1-4)[Fuc(a1-6)]GlcNAc
# How it was run: (§1)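 Arrays were curated from the Consortium for Functional Glycomics database, 3228 in total, and kept only where the protein sequence was available. Binding is expressed as a within-array Z-score. This score was averaged across arrays of the same protein sequence at different concentrations or buffers and across linkers, and negative values can be read as non-binding.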
# [2] = target: GlcNAc(b1-3)Gal(b1-4)GlcNAc(b1-3)Gal(b1-4)GlcNAc(b1-3)Gal(b1-4)GlcNAc(b1-2)Man(a1-3)[GlcNAc(b1-3)Gal(b1-4)GlcNAc(b1-3)Gal(b1-4)GlcNAc(b1-3)Gal(b1-4)GlcNAc(b1-2)Man(a1-6)]Man(b1-4)GlcNAc(b1-4)GlcNAc
# How it was run: as §1
# [3] = target: GlcNAc(b1-3)Gal(b1-4)GlcNAc(b1-3)Gal(b1-4)GlcNAc(b1-3)Gal(b1-4)GlcNAc(b1-2)Man(a1-3)[GlcNAc(b1-3)Gal(b1-4)GlcNAc(b1-3)Gal(b1-4)GlcNAc(b1-3)Gal(b1-4)GlcNAc(b1-2)Man(a1-6)]Man(b1-4)GlcNAc(b1-4)[Fuc(a1-6)]GlcNAc
# How it was run: as §1
# [4] = target: GlcNAc(b1-3)Gal(b1-4)GlcNAc(b1-3)Gal(b1-4)GlcNAc(b1-3)Gal(b1-4)GlcNAc(b1-3)Gal(b1-4)GlcNAc(b1-2)Man(a1-3)[GlcNAc(b1-3)Gal(b1-4)GlcNAc(b1-3)Gal(b1-4)GlcNAc(b1-3)Gal(b1-4)GlcNAc(b1-3)Gal(b1-4)GlcNAc(b1-2)Man(a1-6)]Man(b1-4)GlcNAc(b1-4)GlcNAc
# How it was run: as §1
# [5] = target: GlcNAc(b1-3)Gal(b1-4)GlcNAc(b1-3)Gal(b1-4)GlcNAc(b1-3)Gal(b1-4)GlcNAc(b1-3)Gal(b1-4)GlcNAc(b1-2)Man(a1-3)[GlcNAc(b1-3)Gal(b1-4)GlcNAc(b1-3)Gal(b1-4)GlcNAc(b1-3)Gal(b1-4)GlcNAc(b1-3)Gal(b1-4)GlcNAc(b1-2)Man(a1-6)]Man(b1-4)GlcNAc(b1-4)[Fuc(a1-6)]GlcNAc
# How it was run: as §1
# [6] = target: GlcNAc(b1-3)Gal(b1-4)GlcNAc(b1-3)Gal(b1-4)GlcNAc(b1-3)Gal(b1-4)GlcNAc(b1-3)Gal(b1-4)GlcNAc(b1-2)[GlcNAc(b1-3)Gal(b1-4)GlcNAc(b1-3)Gal(b1-4)GlcNAc(b1-3)Gal(b1-4)GlcNAc(b1-3)Gal(b1-4)GlcNAc(b1-6)]Man(a1-6)[GlcNAc(b1-3)Gal(b1-4)GlcNAc(b1-3)Gal(b1-4)GlcNAc(b1-3)Gal(b1-4)GlcNAc(b1-3)Gal(b1-4)GlcNAc(b1-2)Man(a1-3)]Man(b1-4)GlcNAc(b1-4)[Fuc(a1-6)]GlcNAc
# How it was run: as §1
# [7] = target: GlcNAc(b1-3)Gal(b1-4)GlcNAc(b1-3)[GlcNAc(b1-3)Gal(b1-4)GlcNAc(b1-3)]GalNAc
# How it was run: as §1
# [8] = target: GlcNAc(b1-3)Gal(b1-4)GlcNAc(b1-6)[Gal(b1-3)]GalNAc
# How it was run: as §1
# [9] = target: GlcNAc(b1-4)Gal(b1-4)GlcNAc
# How it was run: as §1
# [10] = target: GlcNAc(b1-6)Gal(b1-4)GlcNAc
# How it was run: as §1
# [11] = target: GlcNAc(b1-6)GalNAc
# How it was run: as §1
# [12] = target: Man(a1-2)Man(a1-3)[Man(a1-6)]Man(a1-6)[Man(a1-2)Man(a1-3)]Man(b1-4)GlcNAc(b1-4)GlcNAc
# How it was run: as §1
# [13] = target: Man(a1-3)[Man(a1-6)]Man(b1-4)GlcNAc(b1-4)GlcNAc
# How it was run: as §1
# [14] = target: Man(a1-3)[Man(a1-6)]Man(b1-4)GlcNAc(b1-4)[Fuc(a1-6)]GlcNAc
# How it was run: as §1
# [15] = target: Neu5Ac(a2-3)Gal(b1-3)[Fuc(a1-4)]GlcNAc
# How it was run: as §1
# [16] = target: Neu5Ac(a2-3)Gal(b1-3)[GlcNAc(b1-6)]GalNAc
# How it was run: as §1
# [17] = target: Neu5Ac(a2-3)Gal(b1-4)GlcNAc(b1-2)Man(a1-3)[Neu5Ac(a2-3)Gal(b1-4)GlcNAc(b1-2)Man(a1-6)]Man(b1-4)GlcNAc(b1-4)[Fuc(a1-6)]GlcNAc
# How it was run: as §1
# [18] = target: Neu5Ac(a2-3)Gal(b1-4)GlcNAc(b1-2)[Neu5Ac(a2-3)Gal(b1-4)GlcNAc(b1-4)]Man(a1-3)[GlcNAc(b1-4)][Neu5Ac(a2-3)Gal(b1-4)GlcNAc(b1-4)Man(a1-6)]Man(b1-4)GlcNAc(b1-4)GlcNAc
# How it was run: as §1
# [19] = target: Neu5Ac(a2-3)Gal(b1-4)GlcNAc(b1-3)Gal(b1-4)GlcNAc
# How it was run: as §1
# [20] = target: Neu5Ac(a2-3)Gal(b1-4)GlcNAc(b1-3)Gal(b1-4)GlcNAc(b1-2)Man(a1-3)[Neu5Ac(a2-3)Gal(b1-4)GlcNAc(b1-3)Gal(b1-4)GlcNAc(b1-2)Man(a1-6)]Man(b1-4)GlcNAc(b1-4)GlcNAc
# How it was run: as §1
# [21] = target: Neu5Ac(a2-3)GalNAc(b1-4)GlcNAc
# How it was run: as §1
# [22] = target: Neu5Ac(a2-6)Gal(b1-4)GlcNAc(b1-2)Man(a1-3)Man(b1-4)GlcNAc(b1-4)GlcNAc
# How it was run: as §1
# [23] = target: Neu5Ac(a2-6)Gal(b1-4)GlcNAc(b1-2)Man(a1-3)[Neu5Ac(a2-3)Gal(b1-4)GlcNAc(b1-2)Man(a1-6)]Man(b1-4)GlcNAc(b1-4)GlcNAc
# How it was run: as §1
# [24] = target: Neu5Ac(a2-6)Gal(b1-4)GlcNAc(b1-2)Man(a1-6)[GlcNAc(b1-2)Man(a1-3)]Man(b1-4)GlcNAc(b1-4)GlcNAc
# How it was run: as §1
# [25] = target: Neu5Ac(a2-8)Neu5Ac(a2-3)Gal(b1-4)Glc
# How it was run: as §1
# [26] = target: Neu5Gc(a2-3)Gal(b1-3)GlcNAc
# How it was run: as §1
# [27] = target: Neu5Gc(a2-3)Gal(b1-4)GlcNAc
# How it was run: as §1
# [28] = target: Neu5Gc(a2-8)Neu5Gc(a2-6)Gal(b1-4)GlcNAc
# How it was run: as §1
binder,measurement,setting,value
B1,glycan array binding signal (z-score),[1],6.15
same,glycan array binding signal (z-score),[2],4.24
same,glycan array binding signal (z-score),[3],7.22
same,glycan array binding signal (z-score),[4],7.34
same,glycan array binding signal (z-score),[5],7.63
same,glycan array binding signal (z-score),[6],4.18
same,glycan array binding signal (z-score),[7],4.33
same,glycan array binding signal (z-score),[8],2.11
same,glycan array binding signal (z-score),[9],0.414
same,glycan array binding signal (z-score),[10],0.578
same,glycan array binding signal (z-score),[11],0.967
same,glycan array binding signal (z-score),[12],-0.276
same,glycan array binding signal (z-score),[13],0.074
same,glycan array binding signal (z-score),[14],-0.248
same,glycan array binding signal (z-score),[15],-0.304
same,glycan array binding signal (z-score),[16],0.351
same,glycan array binding signal (z-score),[17],-0.271
same,glycan array binding signal (z-score),[18],-0.271
same,glycan array binding signal (z-score),[19],-0.293
same,glycan array binding signal (z-score),[20],-0.239
same,glycan array binding signal (z-score),[21],-0.302
same,glycan array binding signal (z-score),[22],-0.293
same,glycan array binding signal (z-score),[23],-0.271
same,glycan array binding signal (z-score),[24],2.77
same,glycan array binding signal (z-score),[25],-0.301
same,glycan array binding signal (z-score),[26],-0.301
same,glycan array binding signal (z-score),[27],-0.299
same,glycan array binding signal (z-score),[28],-0.273

# — the supplement of paper PMC8728848
